Drawing on PubChem BioAssay (NCI), this text covers growth for three molecules.

About 83,000 compounds went through this panel and 20% of them were active in at least one assay; those are over-represented in the sample as a whole.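 Step 1: grow cells in 96-well plates. Step 2: add test compound at a single concentration. Step 3: incubate 48 h. Step 4: record percent growth.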 Activity calls are given as the source filed them. Rule for the calls: active = growth percent below 10; inactive = the rest.

The experiment deals with HL-60(TB) leukemia. Put plainly: NCI-60 one-dose screen, 48 h (100 = growth as untreated, 0 = no growth, -100 = all killed). Particulars: 10 µM unless noted.
In the case of `O=C1CCCc2nc3sc4c(=O)n(-c5ccccc5Cl)nnc4c3cc21`, the growth is 109% (inactive).

As for `CCN(CC)Cc1cc(Nc2ccnc3cc(Cl)ccc23)ccc1OC`, the growth was 86% (inactive).

Consider `CNC(=O)c1cc(Oc2ccc(NC(=O)c3nc(S(C)(=O)=O)sc3-c3ccc(F)cc3)cc2)ccn1`, for which the growth was 27.2% (inactive).
